From PubChem BioAssay
PLC-beta3 inh: inhibitors of human phospholipase C beta3; Q01970; Purified PLC-beta3, fluorogenic substrate, fluorescence; inhibition, % at 12.2 µM; 0.18% of 370,000 active;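 note: 0% = median of compound wells on plate and 100% = full blocker control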
ADAM10 inh: inhibitors of human ADAM10; 0.62% of 370,000 active; inhibition, % at 7 µM; AID 720582; recombinant ADAM10, EDANS/DABCYL FRET peptide cleavage, 3 h;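 active = inhibition above a per-campaign cutoff equal to the mean of compounds falling between control-based bounds plus 3 SD, cut at about 20% in these data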;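 note: 0% = DMSO wells while the 100% control is not disclosed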
HGIII-sPLA2 inh: Blocks human group III sPLA2 activity; Q9NZ20; QFRET BODIPY PC-A2 liposome hydrolysis, fluorescence; inhibition, % at 12.2 µM; 0.56% of 370,000 active; AID 743126;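 active = inhibition above mean plus 3 SD of compounds lying within the high and low control bounds, cut at about 19% in these data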;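 note: 0% = median of test compound wells and 100% = no enzyme DMSO wells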
PLCg1 inh: PLC-gamma1 (human) inhibition, primary screen; purified PLC-gamma1, fluorogenic substrate, fluorescence; inhibition, % at 12.2 µM; 0.84% of 370,000 active; in the data active = inhibition above about 9.5%
proKLK7 act: activators of human kallikrein-7 zymogen; purified proKLK7, EDANS-DABCYL substrate fluorescence; 100% is mature enzyme control, 0% vehicle; activation, % at 7 µM; 0.9% of 370,000 active;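 active = activation above the mean of all tested compounds plus 3 SD, computed per campaign excluding outliers beyond control limits, cut at about 13% in these data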
Target sequence (P49862 whole entry, looked up): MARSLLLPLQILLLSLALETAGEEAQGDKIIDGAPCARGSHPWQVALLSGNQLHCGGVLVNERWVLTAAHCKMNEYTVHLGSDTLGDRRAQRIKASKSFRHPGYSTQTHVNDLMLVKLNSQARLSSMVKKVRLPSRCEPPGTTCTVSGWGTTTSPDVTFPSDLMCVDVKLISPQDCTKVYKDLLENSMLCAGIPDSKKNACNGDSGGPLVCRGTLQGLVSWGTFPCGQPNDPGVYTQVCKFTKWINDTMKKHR
ADAM17 inh: inhibits human ADAM17. P78536. recombinant ADAM17, EDANS/DABCYL FRET peptide cleavage. inhibition, % at 6.95 µM. 0.83% of 370,000 active. AID 720648;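 active = inhibition above the mean of compounds lying between control limits plus 3 SD, set per campaign, cut at about 8.5% in these data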;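 note: 0% = DMSO-only wells as the low control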
PLCgamma1 ctr: counter-screen for PLC-beta3 inhibitors: inhibitors of human PLC-gamma1. shares compounds with PLCg1 inh. purified PLC-gamma1, fluorogenic substrate, fluorescence. inhibition, % at 12.3 µM. 3.1% of 3,300 active. AID 743258; in the data active = inhibition above about 9.5%
PLCbeta3 conf: human PLC-beta3 inhibition, confirmation; AID 743261; inhibition, % at 12.3 µM; shares compounds with PLCg1 inh; 1% of 3,300 active; purified PLC-beta3, fluorogenic substrate fluorescence
Starred values were filed as active, the others as inactive; i = inactive; · = no result given. An excerpt weighted towards active compounds, which were near 3.4% of everything screened. Cut-off read from the data, not from the text of the source, unless noted: active = inhibition above about 11%; inactive = the rest.

SMILES	PLC-beta3 inh	ADAM10 inh	HGIII-sPLA2 inh	PLCg1 inh	proKLK7 act	ADAM17 inh	PLCgamma1 ctr	PLCbeta3 conf
CCCOc1cccc(/C=N/NC(=O)c2csc(C)c2C)c1	4.8	10.2	9.3	11.1*	0.4	4.7	-4.4	-2.4
COc1ccc(NC(=O)CN(C)C(=O)C2CC(=O)N(CCc3ccc(OC)c(OC)c3)C2)cc1 (centres undefined)	-2.1	-7.6	0.9	4.2	-0.1	-5.0	·	·
COc1ccc(CC(N)c2csc(Nc3cc(Oc4ccccc4)ncn3)n2)cc1 (centres undefined)	2.0	5.0	9.7	5.0	-0.7	2.9	·	·
OCCCn1c(C2CCCN2c2nc(-c3ccc(Cl)cc3)cs2)nc2cc(C(F)(F)F)ccc21 (centres undefined)	0.4	-0.1	1.9	2.3	-0.4	3.1	·	·
C[C@@H]1[C@H](c2ccccc2)OC(O)([C@H](Cc2ccccc2)NC(=O)OC(C)(C)C)CN1C (some centres undefined)	0.1	-0.9	-5.3	-1.0	·	-2.6	·	·
CN(C(=O)CS(=O)(=O)c1cccc(Cl)c1)c1ccccc1	3.3	1.9	-16.9	11.4*	-0.5	-1.0	-3.2	-1.5
Cc1ccc(CN2CCCC(C(=O)N3CCCC3)C2)cc1 (centres undefined)	-1.4	-0.4	9.3	1.8	-0.1	-4.0	·	·
O=C(C[n+]1ccccc1)N/N=C/c1ccc(Cl)cc1	-4.6	-6.1	2.5	3.4	-0.7	-5.3	·	·
CCCCn1c(=O)[nH]c2nc3cc(N)ccc3nc2c1=O	i	-28.5	-160.1	i	2.8	-6.6	·	·
COCCNc1ccc([N+](=O)[O-])cc1C(=O)NC1CCCc2ccccc21 (centres undefined)	-4.0	5.6	3.7	1.4	-0.1	0.4	·	·
C=CCN1C(=O)[C@H](CC(=O)NCc2ccc(C)o2)[C@@]2(C(=O)OCC)CCCC=C12	1.8	-4.3	-7.2	0.1	0.4	-6.6	·	·
O=C(NCc1cccnc1)Nc1ccc(Cl)c(Cl)c1	-2.4	12.4	-6.0	9.6*	0.5	2.2	-4.8	-0.8
COc1cc(/C=C/c2nc3ccccc3s2)cc(OC)c1O	i	-21.8	-4.8	i	-5.1	-8.8	·	·
O=C(C1CCCN(Cc2ccc(Br)cc2)C1)N1CCCCC1 (centres undefined)	2.7	-0.9	-3.7	13.2*	0.7	4.3	-5.2	-1.7
CCOC(=O)CC[C@@]1(C(=O)OCC)C[C@@H](CC(=O)NCCc2ccccc2OC)C(=O)N2CCCC=C21	-0.8	-13.0	15.8	1.6	0.2	1.1	·	·
COC(=O)/C=C(\C)NC(=O)c1ccccc1Cl	10.9*	3.6	0.7	7.7	0.3	1.7	-6.3	-2.3
CC12CC3(C)CC(C)(C1)CC(C(N)=O)(C2)C3	12.6*	1.4	4.8	10.5*	-0.6	2.4	3.5	-2.1
COC(=O)C1=C(C)N(C)C(=NCc2ccc(C(F)(F)F)cc2)NC1c1ccc(F)cc1 (centres undefined)	-0.6	-8.8	8.8	5.9	-0.3	-7.5	·	·
O=C(N[C@@H](Cc1cccnc1)C(=O)N1CCC[C@H]1C(=O)NCCc1ccccc1Cl)C1CCCC1	2.9	-9.5	-0.6	2.8	0.9	-1.4	·	·
Cc1n[nH]c(=S)n1/N=C/c1ccc(OCc2ccc(Cl)cc2Cl)cc1	3.3	0.1	3.4	2.1	-0.1	-0.6	·	·
O=C(N=c1ccn(-c2nc3ccccc3nc2NS(=O)(=O)c2ccc(Cl)cc2)cc1)c1cccs1	-13.0	13.3	-3.0	-1.6	-0.3	-1.7	·	·
COc1cc2c(c3c1c(=O)c1cccc(F)c1n3C)C=CC(C)(C)O2	-493.4	-87.9	-0.7	-339.1	-3.4	-25.6	·	·
CCN(CC)C(=O)C1CCCN(Cc2ccc(N(C)C)cc2)C1 (centres undefined)	-2.1	-6.4	2.2	10.2*	-0.4	-2.0	-2.0	-0.1
O=C1C=C[C@H]2CC[C@@H](O)[C@@H]1[C@@H]2Sc1ccccc1	-1.9	-1.3	13.2	10.3*	0.1	-3.5	3.2	-0.8
CSc1ncccc1C(=O)NC1CCCc2c1cnn2-c1ccc(C)c(C)c1 (centres undefined)	-7.8	4.2	-5.6	11.4*	-1.1	-3.7	1.9	0.1
SMILES	PLC-beta3 inh	ADAM10 inh	HGIII-sPLA2 inh	PLCg1 inh	proKLK7 act	ADAM17 inh	PLCgamma1 ctr	PLCbeta3 conf
COc1ccc(OC)c(S(=O)(=O)NCCCN2CCOCC2)c1	-2.3	6.8	1.2	11.9*	0.3	1.7	-6.9	-0.7
COc1ccccc1-c1cnnc(N/N=C/c2ccc(-c3cccc(Br)c3)o2)n1	1.0	-1.1	10.2	12.0*	0.1	-1.8	8.4	4.6
O=C(CSCc1ccccc1)Nc1cccc(F)c1	9.0	7.8	-3.5	11.2*	-0.2	-0.6	3.8	7.6
COc1ccc(C(C)(C)C)cc1N1C(=O)[C@@H]2CSCCS(=O)(=O)N2C1=O	-1.0	5.4	3.9	-3.3	0.1	-0.3	·	·
CN(CC(=O)Nc1ccc(Cl)c(C(F)(F)F)c1)C(=O)Cc1n[nH]c(=O)c2ccccc12	-3.3	1.9	-29.6	10.0*	0.0	-3.2	-2.5	1.3
CCCS(=O)(=O)N1CCC(C(=O)NCCN2CCC(Cc3ccccc3)CC2)CC1	13.1*	4.8	-4.3	15.4*	-0.6	4.4	-4.9	-5.1
O=S(=O)(CS(=O)(=O)c1ccccc1Br)c1ccccc1Br	-0.7	-5.4	2.1	22.1*	0.0	-4.6	17.1*	-11.8
Cc1cccc(C(=O)N2CCN(c3ccc([N+](=O)[O-])c(NCc4ccco4)c3)CC2)c1	-1.6	8.2	-16.9	9.5*	0.6	0.8	-1.7	-1.4
CCOC(=O)N1CCC(Nc2nc3ccccc3n3cnnc23)CC1	11.0*	-0.5	8.1	7.4	-0.2	1.0	-5.4	-4.2
C#CCNC(=O)C[C@H]1C[C@@]2(C(=O)OC)C(=C[C@H](C(C)C)O[C@@H]2C2CC2)N(Cc2ccc3c(c2)OCO3)C1=O	2.6	4.4	0.3	1.6	0.3	-0.6	·	·
Cc1ccc(-c2nnc(SCC(=O)NC3CCCC3)n2C)cc1	-10.1	-2.0	18.2	10.8*	-0.1	-2.1	-9.3	-2.2
CCCCCCCCCCCCCCCC[n+]1ccc(C(N)=O)cc1	5.2	11.0	-5.2	5.7	-0.2	1.2	·	·
O=C1CC(N2CCN(c3ccccc3)CC2)C(=O)N1Cc1ccc(Cl)cc1 (centres undefined)	-0.2	12.1	-7.5	10.2*	0.0	7.9	-6.7	-3.4
Cc1cc(C(=O)Nc2ccc(N3CCCC3)c(Cl)c2)ccc1[N+](=O)[O-]	4.0	18.4	3.0	4.5	-0.5	8.2	·	·
CCOc1ccccc1NC(=O)Nc1ccncc1	7.3	1.6	-4.3	9.8*	-0.4	4.9	-4.8	0.5
CC(C)C[C@H]1COc2cc(Br)ccc2S(=O)(=O)N1Cc1cn(Cc2ccc(Br)cc2)nn1	2.1	1.9	5.5	0.6	0.5	-0.7	·	·
